Rows were chosen to be rich in hits. Some 2.4% of all compounds tested hit in one or more screens of this group.
Tb PFK block – blocks T. brucei phosphofructokinase; O15648; T. brucei PFK, ADP-Glo luminescence; Potency, µM (series often up to 57.5 µM), inactives show at the highest dose activity, negative = inhibition, hits mostly inhibitors; hit rate 0.17% among 330,000;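 further: 0% = uninhibited 1x PFK enzyme wells and -100% = no-enzyme wells; nearly all actives have a fitted effect of over 60% in size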
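ADP-Glo luminescence quantified ADP after 45 min at room temperature, with 1.25 nM T. brucei PFK, 0.1 mM ATP and 0.5 mM fructose-6-phosphate in pH 8.0 TEA buffer. qHTS titrations up to 57 µM; curves classified by quality.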
Rango release inh – inhibitors of RanGTP-induced Rango-importin beta complex dissociation; Biochemical FRET Rango-importin beta, RanGTP-induced dissociation; Potency, µM (titrated, usually from 46.1 µM), without a hit: at the top dose activity change, negative = inhibition; hit rate 0.071% among 340,000; calls by dose curve; further: % of control where 0% means no effect; nearly all actives have a fitted effect of over 45% in size
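Compounds sat 5 min at room temperature with 0.1 uM Rango biosensor plus 0.25 uM importin beta, then FRET pre-read. RanGTP-RCC1 (0.6 uM Ran, 2mM GTP, 0.2 uM RCC1) added for 45 min, and the CFP/YFP post-read measured blocked complex dissociation.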
ELG1 DNA repair – inhibitors of ELG1-dependent DNA repair in HEK293T cells | HEK293T ELG1-luciferase reporter, luminescence, 16 h; DNA damage induced by 5-fluorouridine | Potency, µM (top dose mostly 46.1 µM), for the others: at the highest dose activity change, negative = inhibition, hits mostly inhibitors | AID 504467 | hit rate 2.3% among 330,000; further: on the % scale 0 is the no-effect control and ±100 the full control effect; nearly all actives have a fitted effect of over 55% in size
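Quantitative HTS, concentration-response format. 2,000 cells/well co-treated with 5-fluorouridine and compound, 16 hr in 5% CO2 at 37 °C; ONE-Glo luminescence read after 30 min.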
PKM2 act – activators of human pyruvate kinase M2; purified PKM2, Kinase-Glo ATP luminescence, activation; response scale: 0% is enzyme alone, no compound; Potency, µM (doses to about 57.5 µM), for inactives: at the top dose activation, most hits filed as activators; hit rate 0.34% among 260,000; AID 1631; further: on the % scale 0 is the no-effect control and ±100 the full control effect; nearly all actives have a fitted effect of over 55% in size
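hPK-M2, >95% pure; 0.1 mM ADP / 0.5 mM PEP final; imidazole pH7.2 buffer w/ 7 mM MgCl2, 50 mM KCl; 1 h RT; Kinase-Glo lum. Intermediate enzyme activity for dual inhibitor/activator qHTS.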
Rango-impB inh – prevents formation of the Rango-importin beta complex; Q14974; Rango CFP/YFP FRET sensor + importin beta, 45 min; hit rate 0.031% among 340,000; AID 540263; Potency, µM (doses to about 92.2 µM), without a hit: at the top dose inhibition of complex formation; calls by dose curve;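 further: 0% = DMSO wells and 100% = buffer wells lacking importin beta; nearly all actives have a fitted effect of over 15% in size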
Target sequence (Q14974 whole entry, looked up): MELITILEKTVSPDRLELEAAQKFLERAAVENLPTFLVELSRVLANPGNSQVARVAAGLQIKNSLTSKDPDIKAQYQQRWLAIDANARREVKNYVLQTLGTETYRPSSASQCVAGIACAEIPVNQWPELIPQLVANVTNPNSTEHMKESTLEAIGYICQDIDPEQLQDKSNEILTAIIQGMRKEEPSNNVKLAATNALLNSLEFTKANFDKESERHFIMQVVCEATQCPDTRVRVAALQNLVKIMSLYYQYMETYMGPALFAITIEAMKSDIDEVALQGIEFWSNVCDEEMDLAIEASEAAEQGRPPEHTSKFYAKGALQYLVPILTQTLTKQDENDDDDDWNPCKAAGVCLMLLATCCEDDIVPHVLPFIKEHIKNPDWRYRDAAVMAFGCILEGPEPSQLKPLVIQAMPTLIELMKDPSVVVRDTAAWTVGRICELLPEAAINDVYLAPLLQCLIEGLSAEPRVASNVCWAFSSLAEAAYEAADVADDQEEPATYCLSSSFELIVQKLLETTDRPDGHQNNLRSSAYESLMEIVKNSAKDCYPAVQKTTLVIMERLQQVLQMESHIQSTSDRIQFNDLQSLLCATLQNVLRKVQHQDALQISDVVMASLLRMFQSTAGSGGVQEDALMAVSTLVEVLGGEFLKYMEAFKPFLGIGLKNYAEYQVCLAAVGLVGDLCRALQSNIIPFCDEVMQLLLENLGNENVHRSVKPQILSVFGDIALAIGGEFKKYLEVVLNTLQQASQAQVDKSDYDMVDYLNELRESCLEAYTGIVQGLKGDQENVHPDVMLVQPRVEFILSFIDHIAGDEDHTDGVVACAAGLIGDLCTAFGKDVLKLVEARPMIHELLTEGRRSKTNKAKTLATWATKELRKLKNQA
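Inhibition scored from the CFP 486 nm/YFP 530 nm FRET ratio 45 min after adding 0.125 microM importin beta to 50 nM Rango biosensor preincubated 5 min with compound (room temperature, PBS with DTT, Tween-20, BSA). No-importin wells as positive control.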
PGK inhibitor – T. brucei PGK inhibition; Potency, µM (titrated, usually from 57.5 µM), inactives show at the highest dose activity change, negative = inhibition, most hits filed as inhibitors; hit rate 0.043% among 380,000; PGK/GAPDH coupled, Kinase-Glo luminescence, 60 min; AID 602233; further: on the % scale 0 is the no-effect control and ±100 the full control effect; nearly all actives have a fitted effect of over 60% in size
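Luminescent ATP detection (Kinase-Glo Plus) follows a 60-minute room-temperature incubation, with wells lacking PGK as controls. Buffer: 100 mM TEA (pH 7.6), 5 mM MgCl2, 0.01% Tween-20. Coupling enzyme GAPDH (100 nM final) supplies unstable 1,3-BPG in-well.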
* hit, by the source's call; i = inactive; ? = inconclusive; . = no result shown. Unless noted, the call rests on the fitted dose curve; in most records, active means well fitted curve in the direction sought with a large enough effect; inconclusive means small, poorly fitted or top-dose-only effect, or another doubt; inactive means no such curve, though single readings can be large; an effect the other way counts as inactive or inconclusive. Potency means the concentration at half of the fitted maximal effect.

SMILES | Tb PFK block | Rango release inh | ELG1 DNA repair | PKM2 act | Rango-impB inh | PGK inhibitor
CCCN1CCC(NC(=O)Nc2cc(Cl)ccc2OC)CC1 | 2% | 22% | 14% | 3% | 0% | -11%
Cc1cc(C)n2cc(CSc3nnnn3-c3ccc(Cl)cc3)nc2n1 | -5% | -6% | 11% | 16µM* | 3% | -6%
S=C(NCC1CCCO1)N1CCN(c2nc(-c3ccccc3)cs2)CC1 (stereo not drawn) | -6% | 9% | 23µM* | 1% | -2% | -3%
CO/N=C/c1ccc(N2CCCC2)c([N+](=O)[O-])c1 | -8% | 1% | -5% | 4% | -3% | 7%
COc1ccc(-c2nnc(CSc3nc4ccccc4c(=O)n3CC(C)C)o2)cc1OC | -1% | 0% | ? | 1% | 4% | .
COc1ccc2cc(C#N)c(N3CCN(C(=O)c4ccccc4C)CC3)nc2c1 | -3% | 2% | 13µM* | 2% | 0% | -2%
O=C1N=C(N2CCN(c3ccccc3)CC2)S/C1=C\c1cn[nH]c1-c1ccccc1 | 0% | 0% | 4.6µM* | -7% | -5% | -9%
CCSc1nc2sc3c(c2c(=O)n1-c1ccccc1)CCN(C(C)C)C3 | 0% | -20% | -28% | . | ? | -10%
COc1ccc(-n2ncc3c(NCCN4CCOCC4)ncnc32)cc1 | -1% | 0% | ? | -3% | -1% | 2%
Cc1ccc2c(c1)N(C(=O)CCC(=O)N1CCC(C(N)=O)CC1)CCO2 | -2% | 2% | 3% | 0% | 0% | -7%
COc1cc(OC)cc(-c2cc3ccc(OC)cc3cn2)c1 | -6% | -12% | ? | . | -2% | ?
CC1CCN(c2nnc(-n3cccc3CNc3cccc(F)c3)s2)CC1 | . | . | . | . | . | 4%
CN(C)S(=O)(=O)c1ccc(Cl)c(C(=O)Nc2ccc(S(=O)(=O)N3CCOCC3)cc2)c1 | -7% | -13% | 16µM* | -5% | 11% | 10%
CCOC(=O)C1(CCOc2ccccc2)CCN(Cc2cccc(OC)c2OC)CC1 | 1% | ? | 12µM* | 1% | ? | -11%
O=C1C=C(Nc2ccccc2)C(=O)c2ccccc21 | -6% | 12% | ? | -7% | 1% | -11%
O=C(Nc1nc(-c2cccs2)cs1)c1cccc(S(=O)(=O)N2CCCCC2)c1 | 0% | -13% | ? | 2% | 1% | i
CCCCOc1cccc(C(=O)Nc2ccc3oc(-c4cccnc4)nc3c2)c1 | . | . | . | . | . | i
COc1cc(NC(=O)c2sc(C)nc2C)c(OC)cc1NC(=O)c1ccccc1 | -5% | -3% | 15µM* | . | -1% | i
COc1cccc(Nc2nc(N)c([N+](=O)[O-])c(N3CCOCC3)n2)c1 | -4% | -3% | 23µM* | . | 6% | .
CCCNC(=O)N1CCC(c2nc3ccccc3s2)CC1 | 4% | 3% | 15% | . | 0% | -9%
Cc1ccc(S(=O)(=O)N2CCN(c3cc4c(cc3[N+](=O)[O-])n(C)c(=O)n4C)CC2)cc1 | -7% | 5% | 7.3µM* | 3% | 0% | i
Cc1cccc(Cl)c1NC(=O)N1CCN(c2ccnc3cc(Cl)ccc23)CC1 | -6% | 31% | 18µM* | 0% | 8% | -4%
COCCn1c(SCC(=O)Nc2ccccc2)nc2c1c(=O)[nH]c(=O)n2C | 4% | -8% | 7% | 6.3µM* | 2% | -8%
C/C(=N\Nc1ncc(Br)cn1)c1cccc([N+](=O)[O-])c1 | 0% | -4% | 2% | -6% | -3% | -6%
CS(=O)(=O)c1ccccc1-c1nnc(NC(=O)c2ccc(S(=O)(=O)N3CCCC3)cc2)o1 | -7% | -14% | 7% | . | 0% | -2%
SMILES | Tb PFK block | Rango release inh | ELG1 DNA repair | PKM2 act | Rango-impB inh | PGK inhibitor
N#C/C(=N\Nc1ccc(S(=O)(=O)N2CCCCCC2)cc1)C(N)=S | 1% | 7% | 21µM* | -1% | -1% | i
CCOc1cc(C(N)=O)cc(Br)c1OCC | -6% | -5% | 8.2µM* | 7% | -3% | -3%
COc1ccc(-c2csc3ncnc(NCCN4CCOCC4)c23)cc1 | -1% | 1% | 13µM* | 0% | -4% | -6%
O=C(CC1Nc2cccc3cccc(c23)NC1=O)Nc1ccc(F)cc1 (stereo not drawn) | -18% | -6% | -20% | 6% | -2% | -1%
COc1ccc(N2CCN(c3nc4c(C)cccn4c(=O)c3/C=C(\C#N)C(N)=O)CC2)cc1 | 0% | ? | 13µM* | . | ? | 5%
COc1cc(OC)c(NC(=O)C2CCCN(c3ncnc4c3nc3n4CCCCC3)C2)cc1Cl (stereo not drawn) | . | . | . | . | . | 0%
COC(=O)c1cc(Cc2ccc(N)c(C(=O)OC)c2)ccc1N | 1% | -9% | -15% | -7% | 5% | 0%
CCN(CC)S(=O)(=O)c1cccc(C(=O)Nc2cc(C)nn2-c2ccccc2)c1 | -11% | -5% | 23µM* | 2% | 4% | -10%
C[C@H]1CN([C@@H](C)CO)C(=O)c2cc(C#CC3(O)CCCC3)cnc2O[C@H]1CN(C)C(=O)C1CC1 | . | . | . | . | . | 0%
COCCn1c(C)c(C)c(S(=O)(=O)c2ccccc2)c1N | 0% | -11% | 12% | . | ? | i
COc1cccc(C=Cc2nccc3ccccc23)c1OC | . | . | . | . | . | -3%
CC(C)(C)C(=O)NNc1nc(-c2ccccc2)c2cc(Br)ccc2n1 | 1% | 0% | 1% | 5% | 0% | -11%
CC(=O)Nc1ccc(OCC(O)Cn2c3ccccc3c3ccccc32)cc1 (stereo not drawn) | 0% | -5% | 18µM* | 4% | 3% | -1%
CC(=O)Nc1ccc(S(=O)(=O)Oc2ccc(N3C(=O)C4CCCCC4C3=O)cc2)cc1 (stereo not drawn) | 1% | 8% | 5% | 0% | -2% | 9%
COc1cc2c(cc1NC(=O)CN(C)Cc1ccc(OC)c(OC)c1)oc1ccccc12 | 11% | -5% | 15µM* | 5% | 0% | -1%
Cc1sc2ncn3ncnc3c2c1C | 0% | 5% | 9.2µM* | 1% | ? | -1%
O=C(NNc1ccc(O)cc1)c1ccc(Br)cc1 | -5% | 1% | 5.8µM* | -3% | 2% | .
Cc1ccc(NC(=O)COc2ccccc2)cc1S(=O)(=O)N1CCCCC1 | . | . | . | . | . | -8%
CCCCOc1ccc(/C=C/C(=O)N(CC)CC(=O)Nc2ccc3c(c2)OCCO3)cc1OC | 0% | -1% | 18µM* | . | 0% | -2%
CNC(=S)N1N=C(c2ccc(C)cc2)CC1c1ccc(OC)cc1 (stereo not drawn) | 0% | 13% | -25% | 22µM* | 0% | -2%

Screening results deposited in PubChem BioAssay by National Center for Advancing Translational Sciences (NCATS).
